Laboratory results taken from the supplement of paper PMC8728848.
About 410 targets per protein were measured; listed, in parts, are those with the strongest signals and a random draw of the rest.

Legend:
Assay in all cases: glycan array binding signal (z-score within array); higher = stronger binding
Conditions in all cases: glycan notation: IUPAC condensed, linker removed; mutation: R120K
[1] = biological target: Fuc(a1-2)Gal(b1-3)GlcNAc(b1-3)GalNAc
Procedure, shortened: (§1)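 Glycan array data came from 3228 arrays in the Consortium for Functional Glycomics database, and only arrays with an available protein sequence were kept. Glycan names were put into IUPAC-condensed notation, and columns mapping to the same glycan were averaged. The binding signal is a within-array Z-score, averaged across arrays of one protein sequence run at different concentrations or buffers and across linkers. A negative Z-score can be read as non-binding.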

[2] = biological target: Fuc(a1-2)Gal(b1-3)[Fuc(a1-4)]GlcNAc(b1-2)Man(a1-3)[Fuc(a1-2)Gal(b1-3)[Fuc(a1-4)]GlcNAc(b1-2)Man(a1-3)]Man(b1-4)GlcNAc(b1-4)GlcNAc
Procedure, shortened: as §1

[3] = biological target: Fuc(a1-2)Gal(b1-4)Fuc(a1-3)]GlcNAc(b1-2)Man(a1-3)[Fuc(a1-2)Gal(b1-4)[Fuc(a1-3)]GlcNAc(b1-2)Man(a1-6)]Man(b1-4)GlcNAc(b1-4)GlcNAc
Procedure, shortened: as §1

[4] = biological target: Fuc(a1-2)Gal(b1-4)GlcNAc(b1-3)Gal(b1-4)GlcNAc(b1-2)Man(a1-3)[Fuc(a1-2)Gal(b1-4)GlcNAc(b1-3)Gal(b1-4)GlcNAc(b1-2)Man(a1-6)]Man(b1-4)GlcNAc(b1-4)GlcNAc
Procedure, shortened: as §1

[5] = biological target: Fuc(a1-2)Gal(b1-4)[Fuc(a1-3)]GlcNAc
Procedure, shortened: as §1

[6] = biological target: Fuc(a1-2)Gal6S(b1-3)GlcNAc6S
Procedure, shortened: as §1

[7] = biological target: Fuc(a1-2)[Gal(a1-3)]Gal(b1-3)GlcNAc(b1-2)Man(a1-3)[Fuc(a1-2)[Gal(a1-3)]Gal(b1-3)GlcNAc(b1-2)Man(a1-6)]Man(b1-4)GlcNAc(b1-4)[Fuc(a1-6)]GlcNAc
Procedure, shortened: as §1

[8] = biological target: Fuc(a1-2)[Gal(a1-3)]Gal(b1-4)GlcNAc(b1-3)[Fuc(a1-2)[Gal(a1-3)]Gal(b1-4)GlcNAc(b1-6)]GalNAc
Procedure, shortened: as §1

[9] = biological target: Fuc(a1-3)GlcNAc
Procedure, shortened: as §1

[10] = biological target: Fuc(a1-3)[Gal(b1-4)]GlcNAc(b1-3)Gal(b1-3)[Fuc(a1-4)]GlcNAc
Procedure, shortened: as §1

[11] = biological target: Fuc(a1-4)GlcNAc
Procedure, shortened: as §1

[12] = biological target: Gal(a1-3)Gal(b1-3)GlcNAc(b1-2)Man
Procedure, shortened: as §1

[13] = biological target: Gal(a1-3)Gal(b1-4)[Fuc(a1-3)]GlcNAc(b1-2)Man(a1-3)[Gal(a1-3)Gal(b1-4)[Fuc(a1-3)]GlcNAc(b1-2)Man(a1-6)]Man(b1-4)GlcNAc(b1-4)GlcNAc
Procedure, shortened: as §1

[14] = biological target: Gal(b1-3)GlcNAc(b1-2)Man(a1-3)[Gal(b1-3)GlcNAc(b1-2)Man(a1-6)]Man(b1-4)GlcNAc(b1-4)[Fuc(a1-6)]GlcNAc
Procedure, shortened: as §1

[15] = biological target: Gal(b1-4)Gal
Procedure, shortened: as §1

[16] = biological target: Gal(b1-4)GlcNAc(b1-3)Gal(b1-3)GalNAc
Procedure, shortened: as §1

[17] = biological target: Gal(b1-4)GlcNAc(b1-3)Gal(b1-4)GlcNAc(b1-2)Man(a1-3)[Gal(b1-4)GlcNAc(b1-3)Gal(b1-4)GlcNAc(b1-2)Man(a1-6)]Man(b1-4)GlcNAc(b1-4)[Fuc(a1-6)]GlcNAc
Procedure, shortened: as §1

[18] = biological target: Gal(b1-4)GlcNAc(b1-3)Gal(b1-4)GlcNAc(b1-3)Gal(b1-4)GlcNAc(b1-3)Gal(b1-4)GlcNAc(b1-2)[Gal(b1-4)GlcNAc(b1-3)Gal(b1-4)GlcNAc(b1-3)Gal(b1-4)GlcNAc(b1-3)Gal(b1-4)GlcNAc(b1-6)]Man(a1-6)[Gal(b1-4)GlcNAc(b1-3)Gal(b1-4)GlcNAc(b1-3)Gal(b1-4)GlcNAc(b1-3)Gal(b1-4)GlcNAc(b1-2)Man(a1-3)]Man(b1-4)GlcNAc(b1-4)[Fuc(a1-6)]GlcNAc
Procedure, shortened: as §1

[19] = biological target: Gal(b1-4)GlcNAc(b1-3)GalNAc
Procedure, shortened: as §1

[20] = biological target: Gal(b1-4)GlcNAc(b1-6)GalNAc
Procedure, shortened: as §1

[21] = biological target: Gal(b1-4)GlcNAc6P
Procedure, shortened: as §1

[22] = biological target: Gal3S(b1-3)GlcNAc
Procedure, shortened: as §1

[23] = biological target: GalNAc3S(b1-4)GlcNAc
Procedure, shortened: as §1

[24] = biological target: GalNAc3S(b1-4)GlcNAc3S
Procedure, shortened: as §1

[25] = biological target: GalNAc3S(b1-4)[Fuc(a1-3)]GlcNAc
Procedure, shortened: as §1

[26] = biological target: GlcNAc(b1-2)Man(a1-3)[GlcNAc(b1-2)Man(a1-6)]Man(b1-4)GlcNAc(b1-4)[Fuc(a1-6)]GlcNAc
Procedure, shortened: as §1

[27] = biological target: GlcNAc(b1-2)[GlcNAc(b1-4)]Man(a1-3)[GlcNAc(b1-4)][GlcNAc(b1-2)Man(a1-6)]Man(b1-4)GlcNAc(b1-4)GlcNAc
Procedure, shortened: as §1

[28] = biological target: GlcNAc(b1-2)[GlcNAc(b1-6)]Man(a1-6)[GlcNAc(b1-2)Man(a1-3)]Man(b1-4)GlcNAc(b1-4)GlcNAc
Procedure, shortened: as §1

[29] = biological target: GlcNAc(b1-3)Gal(b1-4)GlcNAc(b1-2)Man(a1-3)[GlcNAc(b1-3)Gal(b1-4)GlcNAc(b1-2)Man(a1-6)]Man(b1-4)GlcNAc(b1-4)[Fuc(a1-6)]GlcNAc
Procedure, shortened: as §1

[30] = biological target: GlcNAc(b1-3)Gal(b1-4)GlcNAc(b1-2)[GlcNAc(b1-3)Gal(b1-4)GlcNAc(b1-6)]Man(a1-6)[GlcNAc(b1-3)Gal(b1-4)GlcNAc(b1-2)Man(a1-3)]Man(b1-4)GlcNAc(b1-4)GlcNAc
Procedure, shortened: as §1

[31] = biological target: GlcNAc(b1-3)Gal(b1-4)GlcNAc(b1-3)GalNAc
Procedure, shortened: as §1

[32] = biological target: Kdn(a2-3)Gal(b1-4)Glc
Procedure, shortened: as §1

[33] = biological target: Man(a1-2)Man(a1-2)Man(a1-6)[Man(a1-3)]Man
Procedure, shortened: as §1

[34] = biological target: Man(a1-2)Man(a1-6)[Man(a1-3)]Man(a1-6)[Man(a1-2)Man(a1-2)Man(a1-3)]Man
Procedure, shortened: as §1

[35] = biological target: Neu5Ac(a2-3)Gal
Procedure, shortened: as §1

[36] = biological target: Neu5Ac(a2-3)Gal(b1-3)GalNAc
Procedure, shortened: as §1

[37] = biological target: Neu5Ac(a2-3)Gal(b1-3)GalNAc(b1-4)Gal(b1-4)Glc
Procedure, shortened: as §1

[38] = biological target: Neu5Ac(a2-3)Gal(b1-3)GalNAc(b1-4)[Neu5Ac(a2-8)Neu5Ac(a2-3)]Gal(b1-4)Glc
Procedure, shortened: as §1

[39] = biological target: Neu5Ac(a2-3)Gal(b1-3)GlcNAc(b1-2)Man(a1-3)[Neu5Ac(a2-3)Gal(b1-3)GlcNAc(b1-2)Man(a1-6)]Man(b1-4)GlcNAc(b1-4)GlcNAc
Procedure, shortened: as §1

[40] = biological target: Neu5Ac(a2-3)Gal(b1-3)]Neu5Ac(a2-3)Gal(b1-4)]GlcNAc
Procedure, shortened: as §1

[41] = biological target: Neu5Ac(a2-3)Gal(b1-4)Glc
Procedure, shortened: as §1

[42] = biological target: Neu5Ac(a2-3)Gal(b1-4)GlcNAc(b1-2)Man(a1-3)[GlcNAc(b1-4)][Neu5Ac(a2-3)Gal(b1-4)GlcNAc(b1-2)Man(a1-6)]Man(b1-4)GlcNAc(b1-4)GlcNAc
Procedure, shortened: as §1

[43] = biological target: Neu5Ac(a2-3)Gal(b1-4)[Fuc(a1-3)]GlcNAc(b1-6)[Gal(b1-3)]GalNAc
Procedure, shortened: as §1

[44] = biological target: Neu5Ac(a2-6)Gal(b1-4)GlcNAc(b1-2)[Neu5Ac(a2-6)Gal(b1-4)GlcNAc(b1-4)]Man(a1-3)[GlcNAc(b1-4)][Neu5Ac(a2-6)Gal(b1-4)GlcNAc(b1-2)[Neu5Ac(a2-6)Gal(b1-4)GlcNAc(b1-6)]Man(a1-6)]Man(b1-4)GlcNAc(b1-4)GlcNAc
Procedure, shortened: as §1

[45] = biological target: Neu5Ac(a2-6)Gal(b1-4)GlcNAc(b1-3)Gal(b1-3)GlcNAc
Procedure, shortened: as §1

[46] = biological target: Neu5Ac(a2-6)GlcNAc(b1-4)GlcNAc
Procedure, shortened: as §1

[47] = biological target: Neu5Ac(a2-8)Neu5Ac(a2-8)Neu5Ac(a2-3)[GalNAc(b1-4)]Gal(b1-4)Glc
Procedure, shortened: as §1

[48] = biological target: Neu5Ac(b2-6)Gal(b1-4)GlcNAc
Procedure, shortened: as §1

[49] = biological target: Neu5Gc(a2-8)Neu5Gc(a2-3)Gal(b1-4)GlcNAc(b1-3)Gal(b1-4)GlcNAc
Procedure, shortened: as §1

[50] = biological target: Neu5Gc(b2-6)Gal(b1-4)GlcNAc
Procedure, shortened: as §1

B1: Siglec-9 (Homo sapiens), Q9Y336 (protein)
chain: MLLLLLPLLWGRERAEGQTSKLLTMQSSVTVQEGLCVHVPCSFSYPSHGWIYPGPVVHGYWFREGANTDQDAPVATNNPARAVWEETRDRFHLLGDPHTKNCTLSIRDARRSDAGRYFFKMEKGSIKWNYKHHRLSVNVTALTHRPNILIPGTLESGCPQNLTCSVPWACEQGTPPMISWIGTSVSPLDPSTTRSSVLTLIPQPQDHGTSLTCQVTFPGASVTTNKTVHLNVSYPPQNLTMTVFQGDGTVSTVLGNGSSLSLPEGQSLRLVCAVDAVDSNPPARLSLSWRGLTLCPSQPSNPGVLELPWVHLRDAAEFTCRAQNPLGSQQVYLNVSLQSKATSGVTQGVVGGAGATALVFLSFCVIFVVVRSCRKKSARPAAGVGDTGIEDANAVRGSASQGPLTEPWAEDSPPDQPPPASARSSVGEGELQYASLSFQMVKPWDSRGQEATDTEYSEIKIHR
glycan array binding signal (z-score) [1]: -0.33 | glycan array binding signal (z-score) [2]: 2.09 | glycan array binding signal (z-score) [3]: 6.8 | glycan array binding signal (z-score) [4]: -0.282 | glycan array binding signal (z-score) [5]: -0.297 | glycan array binding signal (z-score) [6]: 2.46 | glycan array binding signal (z-score) [7]: 1.14 | glycan array binding signal (z-score) [8]: 5.67 | glycan array binding signal (z-score) [9]: -0.568 | glycan array binding signal (z-score) [10]: -0.304 | glycan array binding signal (z-score) [11]: 2.96 | glycan array binding signal (z-score) [12]: 0.513 | glycan array binding signal (z-score) [13]: 3.77 | glycan array binding signal (z-score) [14]: -0.25 | glycan array binding signal (z-score) [15]: 1.95 | glycan array binding signal (z-score) [16]: 0.236 | glycan array binding signal (z-score) [17]: -0.136 | glycan array binding signal (z-score) [18]: -0.342 | glycan array binding signal (z-score) [19]: -0.357 | glycan array binding signal (z-score) [20]: 0.335 | glycan array binding signal (z-score) [21]: 0.464 | glycan array binding signal (z-score) [22]: -0.347 | glycan array binding signal (z-score) [23]: -0.59 | glycan array binding signal (z-score) [24]: -0.23 | glycan array binding signal (z-score) [25]: -0.228 | glycan array binding signal (z-score) [26]: -0.036 | glycan array binding signal (z-score) [27]: 8.32 | glycan array binding signal (z-score) [28]: -0.232 | glycan array binding signal (z-score) [29]: 0.432 | glycan array binding signal (z-score) [30]: -0.559 | glycan array binding signal (z-score) [31]: 0.35 | glycan array binding signal (z-score) [32]: 0.194 | glycan array binding signal (z-score) [33]: 0.213 | glycan array binding signal (z-score) [34]: -0.231 | glycan array binding signal (z-score) [35]: -0.145 | glycan array binding signal (z-score) [36]: 4.95 | glycan array binding signal (z-score) [37]: 0.412 | glycan array binding signal (z-score) [38]: 0.069 | glycan array binding signal (z-score) [39]: 3.12 | glycan array binding signal (z-score) [40]: -0.118 | glycan array binding signal (z-score) [41]: 4.42 | glycan array binding signal (z-score) [42]: -0.284 | glycan array binding signal (z-score) [43]: -0.345 | glycan array binding signal (z-score) [44]: -0.023 | glycan array binding signal (z-score) [45]: -0.551 | glycan array binding signal (z-score) [46]: -0.275 | glycan array binding signal (z-score) [47]: -0.338 | glycan array binding signal (z-score) [48]: -0.52 | glycan array binding signal (z-score) [49]: -0.414 | glycan array binding signal (z-score) [50]: -0.2
